# Measured values reported in the supplement of paper PMC6555819.
# What was measured:
# Experiment in all cases: PBM binding z-score (relative to random genomic background probes); higher = stronger binding; sequences stand for … in GC…GCGATTGACAGCGTAGAATGAAGG
# [1] = test system: RARb homodimer (NR concentration 270 nM)
# Procedure, shortened: (§1)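 For binding z-scores, the reference was random background probes on custom Agilent 4×180K protein-binding microarrays. These arrays were incubated 1 h with ligand-free nuclear receptor dimers in PBS pH 7.4, 2% milk, 0.02% Triton X-100, 1 mM DTT, 0.2 mg/mL BSA and 0.4 mg/ml salmon testes DNA. Fluorescence was scanned after antibody detection of each partner (one per run) and regression-normalized.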
# [2] = test system: RARg:RXRa (NR concentration 270 nM, RXRa partner concentration 90 nM)
# Procedure, shortened: as §1
# [3] = test system: RARg homodimer (NR concentration 270 nM)
# Procedure, shortened: as §1
# [4] = test system: RXRa DBDmut IVT, anti-RXR (DBD mutation: RXRa K156A/R161A, NR concentration 90 nM)
# Procedure, shortened: as §1
# [5] = test system: RXRa homodimer (NR concentration 180 nM)
# Procedure, shortened: as §1
# [6] = test system: THRa:RXRa (NR concentration 90 nM, RXRa partner concentration 90 nM)
# Procedure, shortened: as §1
# [7] = test system: THRa homodimer (NR concentration 90 nM)
# Procedure, shortened: as §1
# [8] = test system: VDR homodimer (NR concentration 270 nM)
# Procedure, shortened: as §1
Sequence,PBM binding z-score [1],PBM binding z-score [2],PBM binding z-score [3],PBM binding z-score [4],PBM binding z-score [5],PBM binding z-score [6],PBM binding z-score [7],PBM binding z-score [8]
CTTCGGAGGACAGAAGGTCAGAGCTGTCCGCTTT,3.32,3.58,3.53,-0.00556,2.14,2.31,-0.137,-0.0466
TGTCAAAGTTCAAAGATAACGTAAGTATCCACAC,3.35,5.44,6.18,4.22,4.6,1.86,-0.41,3.32
TGAATGAGGTTATAAGATCACGGAACGTTGCAAA,0.253,2.04,1.23,0.931,2.7,2.08,0.188,0.468
CTCGAAAGGTCGTGCTGAGGTGAGTATACCAAAC,3.29,5.56,4.04,1.92,4.81,4.6,1.38,1.06
AGTCAAAGTTCAGGACGAGGTAACTTAAAGCACG,3.3,4.79,5.03,3.03,3.16,3.94,1.7,2.28
CCGAGTAGTTTATGGGGCATTCAGGCAACGGTGA,0.512,-0.0698,0.182,0.904,-0.158,0.238,0.0882,0.37
AGTCAAAGTTCAGGACGAGGTAGCGTAAAGCACG,2.76,4.44,4.55,2.81,2.93,2.9,0.672,2.05
